Experimental findings from publication PMC4336329 (PLoS ONE, 2015) are described below.

Each structure is given as a SMILES string. Screen size: about 310,000 compounds; about 14,000 (4.5%) showed an effect of 50% or more. Effects have a minus sign here. The list comes from a sample in which strong results are over-represented; it also holds similar structures and randomly drawn compounds.
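Also: peak tail current of the secondary pulse compared with the same well before compound.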

The target in this test is human ether-à-go-go-related gene (hERG) potassium channel (human, UniProt Q12809). As to the kind of experiment: primary screen, population patch clamp on CHO cells stably expressing hERG; higher = less effect of the substance.
human ether-à-go-go-related gene (hERG) potassium channel, sequence (Q12809 whole entry, looked up): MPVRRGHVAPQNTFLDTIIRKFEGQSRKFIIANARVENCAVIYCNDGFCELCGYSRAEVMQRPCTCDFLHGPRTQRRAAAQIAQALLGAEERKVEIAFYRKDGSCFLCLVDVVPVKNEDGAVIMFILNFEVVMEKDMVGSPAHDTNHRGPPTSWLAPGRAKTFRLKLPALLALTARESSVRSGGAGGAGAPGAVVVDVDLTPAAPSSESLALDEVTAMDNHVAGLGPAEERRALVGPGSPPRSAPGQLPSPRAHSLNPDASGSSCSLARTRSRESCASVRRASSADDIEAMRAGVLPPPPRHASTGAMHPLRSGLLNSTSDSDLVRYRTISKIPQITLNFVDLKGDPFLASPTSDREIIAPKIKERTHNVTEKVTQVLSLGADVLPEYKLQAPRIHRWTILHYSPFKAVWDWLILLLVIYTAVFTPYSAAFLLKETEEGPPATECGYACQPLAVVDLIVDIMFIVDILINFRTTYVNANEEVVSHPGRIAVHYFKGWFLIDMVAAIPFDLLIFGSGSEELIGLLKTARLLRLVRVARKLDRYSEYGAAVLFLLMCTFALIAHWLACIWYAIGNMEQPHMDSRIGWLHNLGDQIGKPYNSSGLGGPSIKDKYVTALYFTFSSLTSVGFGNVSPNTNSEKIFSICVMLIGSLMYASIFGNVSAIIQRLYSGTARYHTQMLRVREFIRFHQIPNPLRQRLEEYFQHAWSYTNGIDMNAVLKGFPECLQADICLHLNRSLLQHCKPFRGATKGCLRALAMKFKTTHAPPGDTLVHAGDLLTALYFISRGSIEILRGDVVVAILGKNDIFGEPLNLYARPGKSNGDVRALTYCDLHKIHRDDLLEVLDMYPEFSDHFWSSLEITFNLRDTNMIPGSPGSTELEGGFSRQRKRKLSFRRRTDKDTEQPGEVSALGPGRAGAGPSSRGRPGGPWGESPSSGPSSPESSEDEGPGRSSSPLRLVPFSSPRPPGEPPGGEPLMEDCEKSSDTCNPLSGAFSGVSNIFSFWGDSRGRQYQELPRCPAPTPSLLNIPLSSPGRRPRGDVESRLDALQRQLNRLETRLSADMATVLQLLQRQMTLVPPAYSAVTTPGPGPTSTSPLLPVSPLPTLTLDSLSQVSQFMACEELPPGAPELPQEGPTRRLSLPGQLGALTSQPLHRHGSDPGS
For the molecule `CCSC(C)CC1C/C(=N/O)c2c(CC)noc2C1` (centres unmarked), the “hERG current change (%, negative = inhibition) at 10uM” value is -24.2%.
Then `Fc1cccc(NCCc2c[nH]c3ccccc23)n1`, with 11.3%.
As to `COc1ccc(CCNc2nc(-c3cccnc3)nc3ccccc23)cc1OC`, the “hERG current change (%, negative = inhibition) at 10uM” value is reported as -1.54%.
In the case of `O=C(Nc1ccc(Cl)cc1)OC1CN2CCC1CC2` (centres unmarked), the “hERG current change (%, negative = inhibition) at 10uM” value is given as -40.6%.
`CN(C)c1nc2c(N)ncnc2n1[C@H]1O[C@@H](CO)[C@H](O)[C@@H]1O`: the “hERG current change (%, negative = inhibition) at 10uM” value was 7.28%.
For `N/C(=N/[N+](=O)[O-])N1CCN(C(=O)Oc2ccc([N+](=O)[O-])cc2)CC1`, the “hERG current change (%, negative = inhibition) at 10uM” value was determined as -36.5%.
As for `O=C(CN1C(=O)S/C(=C\c2ccccc2Cl)C1=O)NCCCn1ccnc1`, the figure is -44.5%; as for `CCOC(=O)Nc1cc(C)ccc1OC`, 11.2%.
Consider `CC(C)c1nnc(NC(=O)CCC(=O)NCc2ccccc2Cl)s1`, for which the “hERG current change (%, negative = inhibition) at 10uM” value is given as 11.2%.
Regarding `CC(C)c1ccc(NC(=O)CSc2nc(=O)n(CCCN3CCOCC3)c3c2CCCC3)cc1`, the “hERG current change (%, negative = inhibition) at 10uM” value is listed as -39.7%.
Take `COc1ccc(Cl)cc1S(=O)(=O)N1CCC(C(=O)NCc2ccccn2)CC1`: the “hERG current change (%, negative = inhibition) at 10uM” value was -7.12%.
On to `O=S(=O)(c1ccc(F)cc1)N1CCC(n2cnc3ccccc32)CC1`, for which the “hERG current change (%, negative = inhibition) at 10uM” value is recorded as -39.7%.
As for `CCCCCCOC(=O)C[N+](C)(C)CCOC1CC2CCC1(C)C2(C)C.[Cl-]` (centres unmarked), the figure is -78.1%; as for `Cl.c1ccc(CNc2ncnc3ccccc23)cc1`, 4.3%.
With `O=C(Nc1ccc(F)cc1F)C1CCN(S(=O)(=O)c2cccnc2)CC1`, the “hERG current change (%, negative = inhibition) at 10uM” value is given as -1.85%.
For `COc1cc(NC(=O)CN2CCN(CC(=O)Nc3ccccc3OC)CC2)cc(OC)c1`, the “hERG current change (%, negative = inhibition) at 10uM” value is listed as 0.0651%.
As for `O=C(NC1CCCN(c2ccc(C(F)(F)F)cn2)C1)c1cc(Cl)ccc1F` (centres unmarked), the figure is 5.34%; as for `CC1CCCN(S(=O)(=O)c2ccc(CN3C(=O)c4cccnc4C3=O)cc2)C1` (centres unmarked), -58%; as for `COc1ccccc1CCN1CCCC(CN(C)C(=O)CCC(N)=O)C1` (centres unmarked), 22.5%.
Take `CCOC(CNC(=O)c1cccn2c(=O)c3cc(Cl)ccc3nc12)OCC`: the “hERG current change (%, negative = inhibition) at 10uM” value amounted to -7.16%.
With `COc1ccccc1Nc1nc(N)nc(CSC(=S)N2CCC(C)CC2)n1`, the “hERG current change (%, negative = inhibition) at 10uM” value was -13.7%.
Take `COc1ccc(N2CCN(CCCN)CC2)cc1`: the “hERG current change (%, negative = inhibition) at 10uM” value is 8.6%.
Take `COc1ccccc1N1CCN(C(CNS(=O)(=O)c2cc(F)ccc2F)c2cccnc2)CC1` (centres unmarked): the “hERG current change (%, negative = inhibition) at 10uM” value was -35%.
On to `CN(C)CCCN(Cc1ccccc1)C(=S)Nc1cccc(C(F)(F)F)c1`, for which the “hERG current change (%, negative = inhibition) at 10uM” value is recorded as -52.6%.
As for `C/C(=N/NS(=O)(=O)c1ccc(C)cc1)c1ccc(NC(=O)C(F)(F)F)cc1`, the figure is 10.7%; as for `COc1ccc2[nH]c(=O)c(CN(Cc3ccccc3)Cc3nnnn3CC3CCCO3)cc2c1` (centres unmarked), -4.75%.
On to `CCOC(=O)C1CCN(S(=O)(=O)c2ccc3[nH]c(=O)oc3c2)CC1`, for which the “hERG current change (%, negative = inhibition) at 10uM” value was found to be -30.9%.
On to `O=C1C=C(NCc2ccco2)CCC1`, for which the “hERG current change (%, negative = inhibition) at 10uM” value came out at 16.7%.
Turning to `CCOC(=O)N1CCN(C(=O)CSCC(=O)Nc2nc(-c3ccc(-c4ccccc4)cc3)cs2)CC1`, the “hERG current change (%, negative = inhibition) at 10uM” value is -11.9%.
`CCN(C(=O)COC(=O)c1cc(Cl)ccc1OC)c1c(N)n(Cc2ccccc2)c(=O)[nH]c1=O`: the “hERG current change (%, negative = inhibition) at 10uM” value was determined as 4.46%.
For the molecule `O=C(CCCn1c(SCC(=O)NC2CCCCC2)nc2ccccc2c1=O)NCC1CCCO1` (centres unmarked), the “hERG current change (%, negative = inhibition) at 10uM” value is reported as -61.5%.
Take `Cc1c(C(=O)NC2CCCc3ccccc32)oc2ccc(S(=O)(=O)N3CCOCC3)cc12` (centres unmarked): the “hERG current change (%, negative = inhibition) at 10uM” value is -2.45%.
Take `CCc1cccc2c(C(=O)COC(=O)c3ccccc3)c[nH]c12`: the “hERG current change (%, negative = inhibition) at 10uM” value is on record as 11.7%.
On to `Cc1ccc(CNC(=O)C2CC=CCC2C(=O)O)cc1` (centres unmarked), for which the “hERG current change (%, negative = inhibition) at 10uM” value is on record as 16.3%.
`COCCn1cc(C(=O)c2ccccc2OCC(=O)Nc2cc(C)on2)cc(C#N)c1=O`: the “hERG current change (%, negative = inhibition) at 10uM” value is on record as 10.3%.
`CCOC(=O)COn1c(=O)c(-c2ccc(Cl)cc2)[n+]([O-])c2ccccc21`: the “hERG current change (%, negative = inhibition) at 10uM” value was -4.24%.
With `CCCCCc1cc(=O)oc2c(C(CCN3CCCC(C)C3)c3ccc(OC)cc3)c(OC)cc(OC)c12` (centres unmarked), the “hERG current change (%, negative = inhibition) at 10uM” value is -27.8%.
Consider `O=c1c2c3c(sc2nc2n1N=C(c1cccs1)CS2)CCCC3`, for which the “hERG current change (%, negative = inhibition) at 10uM” value came to 5.12%.
For `CN1CCN(S(=O)(=O)c2cccc(C(=O)Nc3cc(C(N)=O)cc(C(N)=O)c3)c2)CC1`, the “hERG current change (%, negative = inhibition) at 10uM” value was 4.71%.
For `O=S(N1CCCCC1)C12CC3CC(CC(C3)C1)C2` (centres unmarked), the “hERG current change (%, negative = inhibition) at 10uM” value was -6.95%.
As for `O=C(CCc1ccccc1)N1CCCN(C(=O)CCc2ccccc2)CC1`, the “hERG current change (%, negative = inhibition) at 10uM” value is listed as -51.5%.
`COc1cc(-c2cc(C(=O)Nc3ccc(S(=O)(=O)Nc4ncccn4)cc3)c3ccccc3n2)cc(OC)c1OC`: the “hERG current change (%, negative = inhibition) at 10uM” value came out at -7.01%.
As for `O=C(CN1C(=O)CSc2ccc(S(=O)(=O)N3CCOCC3)cc21)NCCCN1CCCCC1`, the figure is 18%; as for `CCC1c2ccc(C)n2CCN1C(=O)Nc1ccccc1C(=O)OC` (centres unmarked), 6.11%.
`Cc1ccc(NC(=O)CCSc2nnc(C)o2)cc1`: the “hERG current change (%, negative = inhibition) at 10uM” value was found to be 2.48%.
Take `Cn1c(CCC(=O)OCC(=O)Nc2ccc(Oc3ccccc3)cc2)nc(=O)c2ccccc21`: the “hERG current change (%, negative = inhibition) at 10uM” value is listed as -53.3%.
Then `Br.CCCCn1c(=N)n(CC(=O)O)c2ccccc21`, with 22.4%.
Consider `CC(c1nccs1)N(C)C(=O)c1ccc(OC2CCN(CCc3ccccc3)CC2)cc1` (centres unmarked), for which the “hERG current change (%, negative = inhibition) at 10uM” value is listed as -51.4%.
On to `O=C(CN1C(=O)c2ccccc2S1(=O)=O)NCCSCc1c(F)cccc1Cl`, for which the “hERG current change (%, negative = inhibition) at 10uM” value was -29.7%.
With `COCCn1c(=O)[nH]c2cc(C(=O)NCC3CCCO3)ccc2c1=O` (centres unmarked), the “hERG current change (%, negative = inhibition) at 10uM” value came out at -7.76%.
Then `CC(C)C(C(=O)Nc1ccc(S(=O)(=O)N2CCOCC2)cc1)N1C(=O)c2ccccc2C1=O` (centres unmarked), with -16.2%.
Then `Cc1ccc(S(=O)(=O)CC(=O)N2CCN(c3cccc(C(F)(F)F)c3)CC2)cc1`, with -50.4%.
Take `O=C(CNCC1CCCCC1)Nc1ccc(N2CCCCC2)cc1.O=C(O)C(=O)O`: the “hERG current change (%, negative = inhibition) at 10uM” value is -17.3%.
As for `CCC(OCC(O)CN1CCN(CCN2C(=O)c3cccc4cccc(c34)C2=O)CC1)c1ccccc1.Cl` (centres unmarked), the figure is -58.4%; as for `O=C(Nc1ccc2c(c1)OC1(CCCC1)O2)C1CC1`, 3.79%.
As for `O=C1Nc2ccccc2N(O)N1c1cc(-c2ccc(Cl)cc2)[nH]n1`, the “hERG current change (%, negative = inhibition) at 10uM” value was 22.9%.
